The structures appear in SMILES notation. Entries with a potency or affinity are not part of this list.

This test relates to Escherichia coli. The note with it: Concentration 20 uM; ASSAY_TEST Inhibition of Bacterial Growth; detection method Absorption (OD600); MEDIA CAMHB; plate type 384well; NBS; CORNING #3640; time 18 hr.
The term Inhibition denotes the relative decrease from the control value, in per cent. As to `CC(C)C(C(=O)Nc1ccc(S(=O)(=O)N(C)C)cc1)c1ccc(Cl)cc1` (centres undefined), the Inhibition worked out at 11.91%.
In the case of `Cc1cccc(-c2nc(Nc3ccncn3)c3sccc3n2)n1`, the Inhibition was determined as 8.12%.
Take `Nc1nc(N)c2c3c(sc2n1)CN(Cc1ccccc1)CC3`: the Inhibition is on record as 6.81%.
Consider `O=C(Nc1cccc(Cl)c1)c1cnc(N2CCN(c3ccncc3)CC2)c(Cl)c1`, for which the Inhibition was 6.8%.
Take `CC(C)n1nc(-c2cc3c(Cl)cccc3[nH]2)c2c(N)ncnc21`: the Inhibition is 4.95%.
As for `O=C(CN1CCOCC1)Nc1ccc2ncnc(Nc3ccc(OCc4cccc(F)c4)c(Cl)c3)c2c1`, the Inhibition stood at 4.06%.
On to `CN1CCC(NCc2cccc(-c3ccc(S(=O)(=O)NCc4ccccc4)cc3)c2)CC1`, for which the Inhibition came out at 4.63%.
As for `CCOc1ccc(-c2nc(CNCCc3ccc(F)cc3)cs2)cc1`, the Inhibition turned out to be 7.75%.
Regarding `CC(C)(C)c1cc(C(=O)N2CCN(c3nccnc3C#N)CC2)n(Cc2ccccc2)n1`, the Inhibition was determined as 10.32%.
In the case of `NS(=O)(=O)c1cccc(-c2ccc3ncc(N4CCOCC4)nc3c2)c1`, the Inhibition came out at 14.17%.
On to `FC(F)(F)c1cc(NCCc2ccccc2)nc(-c2ccccn2)n1`, for which the Inhibition is given as -6.09%.
Under `Cc1ccc2[nH]c(C3CCCNC3)c(-c3ccncc3)c2c1.Cl.Cl` (centres undefined) stands 2.54%.
Turning to `Clc1ccc(-n2cc(COc3ccnc4ccccc34)nn2)cc1`, the Inhibition is given as 8.78%.
Under `CC(C)(C)n1nc(Cc2ccc(F)c(Cl)c2)c2c(N)ncnc21` stands 11.38%; under `CC(C(=O)Nc1ccc2oc(-c3ccncc3)nc2c1)c1ccccc1` (centres undefined), 6.76%.
Regarding `CC(C)n1ncc2c(C(=O)NCC(c3cccs3)N3CCOCC3)cc(-c3ccccc3)nc21` (centres undefined), the Inhibition is on record as 3.42%.
Regarding `O=C1[C@@H](Oc2ccccc2)[C@@H](c2ccc(Cl)cc2)N1CCn1cnc2c(NCc3ccccc3)ncnc21`, the Inhibition is listed as 1.08%.
For `O=C(c1ccc(F)cc1)N(CCNc1ccccc1)c1ccccc1`, the Inhibition is 8.4%.
Under `CCOc1ccc2cc(-c3nn(C(C)(C)C)c(N)c3C(N)=O)cnc2c1.Cl` stands 7.93%.
